Source: PubChem BioAssay (NCI)
Where “and” joins values, the source holds several entries; their conditions need not be identical. Equal entries are not always repeated. About 83,000 compounds went through this panel and 20% of them were active in at least one assay; those are over-represented in the sample as a whole.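 Compound tested at a single concentration for 48 hours in 96-well plates; a percent growth value below 10 was scored as active.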 Calls of active or inactive are those of the source.

Assays:
Assay in all cases: NCI-60 one-dose screen, 48 h (100 = growth as untreated, 0 = no growth, -100 = all killed)
Conditions in all cases: 10 µM unless noted
[1] = system: NCI-H23 lung
[2] = system: NCI-H226 lung
[3] = system: HOP-62 NSCLC
[4] = system: NCI-H460 lung
[5] = system: HOP-92 NSCLC
[6] = system: NCI-H522 lung
[7] = system: A549/ATCC NSCLC
[8] = system: 786-0 renal
[9] = system: COLO 205 colon
[10] = system: NCI-H322M lung

Measured: growth

CCN(CC)CCOc1ccc(/C(=C(\Cl)c2ccccc2)c2ccccc2)cc1
inactive: [1] 61.2% and 81.6% | [2] 27.6% and 49.4% | [5] 30.6% and 83.7% | [6] 43.9% and 98.7% | [7] 84.8%
active: [4] 5.92% | [9] -74.8% and -60.4%
-65.1% (active) and 87.8% (inactive): [8]
-40% (active) and 61.3% (inactive): [3]

CC1(C)C(N)=Nc2cc(OCCCCN3Cc4ccccc4C3)c(OCC3CC3)cc21
inactive: [1] 80.3% | [2] 79.6% | [3] 85.6% | [4] 75.2% | [5] 103% | [6] 64.2% | [7] 79.5% | [8] 64.8%
active: [9] -62.7%

O=Nc1ccc(NO)c2ccccc12
inactive: [1] 90.6% and 68.3% | [10] 97.8% and 96.2% | [3] 103% and 90.5% | [4] 94.6% and 105% | [5] 95.1% and 92.9% | [6] 93.3% and 69.5% | [7] 106% and 27.5% | [8] 104% and 96.9% | [9] 101% and 85.1%

COc1cc(Nc2nc3ccccc3cc2C(=O)Nc2ccc(F)c(F)c2)cc(OC)c1OC
active: [1] 9.57% | [4] 9.51% | [5] 1.01% | [9] 9.14%
inactive: [2] 22.1% | [3] 46% | [6] 20.4% | [7] 22.7% | [8] 34.5%

O=c1oc2c(Br)cc(Br)cc2cc1-c1cc(-c2ccc(-c3cc(-c4cc5cc(Br)cc(Br)c5oc4=O)nc(-c4cc5cc(Br)cc(Br)c5oc4=O)c3)cc2)cc(-c2cc3cc(Br)cc(Br)c3oc2=O)n1
inactive: [1] 96.5% | [2] 102% | [3] 104% | [4] 105% | [5] 108% | [6] 86.8% | [7] 105% | [8] 111% | [9] 110%

CCCCSc1ccc2nc(-c3ccc(OCCCN=C(N)N)cc3)cn2c1
inactive: [1] 63.7% | [2] 72.3% | [3] 86.4% | [4] 43.7% | [5] 43.1% | [6] 53.8% | [7] 83.8% | [8] 39.4% | [9] 51.1%

COC(=O)c1nc(-c2ccc(C)cc2)oc1Sc1ccc(C)cc1
inactive: [1] 105% | [2] 104% | [3] 94% | [4] 107% | [5] 87.9% | [6] 78.7% | [7] 97.6% | [8] 95.7% | [9] 102%

CCCN1C(=O)/C(=c2\sc3n(c2=O)NC2C(N=3)N(CC)C(=O)N2CC)c2ccccc21 (stereo not given)
inactive: [1] 38.8% | [2] 69.3% | [3] 50.8% | [4] 18.5% | [5] 86.2% | [6] 11.9% | [7] 42% | [8] 53.3% | [9] 23%

N=C(N)c1ccc(-c2ccc(-c3ccc(Cl)c(Cl)c3)s2)cc1
inactive: [1] 63.1% | [2] 98.9% | [3] 40.8% | [5] 74.4%
active: [4] -58.7% | [6] -38.4% | [7] -51.9% | [8] -3.47% | [9] -17.9%

COc1ccc(C/C(C)=C(\c2ccc(O)cc2)c2ccc(OCCCN(C)C)cc2)cc1
inactive: [1] 91.8% | [2] 94.2% | [3] 111% | [4] 93.7% | [5] 68.7% | [6] 91.5% | [7] 90.6% | [8] 101% | [9] 97%

Cn1cc(-c2nonc2-c2cn(C)c3ccc(Br)cc23)c2ccccc21
inactive: [1] 56.4% | [2] 71.3% | [3] 25.8% | [4] 12.9% | [5] 44.4% | [7] 40.1% | [8] 33.3% | [9] 29.6%
active: [6] 8.18%

CC[C@]1(O)CC2CN(CCc3c([nH]c4ccccc34)C(C(=O)OC)(c3cc4c(cc3OC)N(C=O)[C@H]3[C@@](O)(C(=O)OC)[C@H](OC(C)=O)[C@]5(CC)[C@@H]6C[C@@H]6CN6CC[C@]43[C@@H]65)C2)C1 (stereo not given in full)
inactive: [2] 19.3% | [3] 22.5% | [7] 17.9%
active: [1] 6.32% | [4] 3.37% | [5] -0.4% | [6] -21.4% | [8] 5.62% | [9] -87.9%

C#Cc1cc(C(=O)Nc2ccc(CN3CCN(C)CC3)c(C(F)(F)F)c2)ccc1C
inactive: [1] 88.2% | [2] 83.6% | [3] 88.5% | [4] 71.6% | [5] 58.5% | [6] 96.1% | [7] 70.8% | [8] 52.2% | [9] 56.3%

Clc1nccc2c(-c3csc(-c4c[nH]c5ccc(Br)cc45)n3)c[nH]c12
inactive: [1] 31.9% | [2] 33.6% | [7] 15.1%
active: [3] 7.78% | [4] -5.23% | [5] 6.84% | [6] 1.55% | [8] -68.2% | [9] 7.99%

CN(Cc1ccccc1)c1nc(Cl)c(C2CC(c3ccc4c(c3)OCO4)=NN2c2cc(Cl)cc(Cl)c2)s1 (stereo not given)
inactive: [1] 96.2% | [2] 102% | [3] 89.2% | [4] 103% | [5] 99% | [6] 94.2% | [7] 90.7% | [8] 90% | [9] 93.6%

CCCCCCCCN(CCCCCCCC)CC(O)c1cc(Cl)ccc1OC (stereo not given)
inactive: [1] 56% | [2] 62% | [3] 80.8% | [4] 62.6% | [5] 66% | [6] 68% | [7] 83.9% | [8] 72.7% | [9] 55.5%

Nc1nc(Nc2cccnc2)sc1C(=O)c1ccccc1F
inactive: [1] 37.9% | [2] 24.4% | [3] 21.2% | [4] 21.7% | [5] 51.8% | [6] 71.4% | [7] 27% | [8] 18.2% | [9] 20.5%

Nc1ccccc1SC(CC(=O)c1ccccc1)c1ccc([N+](=O)[O-])cc1 (stereo not given)
inactive: [1] 93.2% and 84.7% | [10] 107% and 83.8% | [3] 106% and 102% | [4] 103% and 105% | [5] 71.4% | [6] 96.9% and 76.4% | [7] 93.9% and 82% | [8] 106% and 93.3% | [9] 91.6% and 102%

O=C(N=Nc1c(O)[nH]c2ccccc12)Nc1ccc(Br)cc1
inactive: [1] 101% | [2] 83.6% | [3] 98.4% | [4] 92.1% | [5] 66.5% | [6] 72.3% | [7] 98.9% | [8] 89.6% | [9] 97.8%

COc1ccc(/C=N/NC(=O)CN2CCN(c3cc4c(cc3F)c(=O)c(C(=O)O)cn4C3CC3)CC2)cc1O
inactive: [1] 103% | [2] 112% | [3] 98.9% | [4] 105% | [5] 91.8% | [6] 80.8% | [7] 99.5% | [8] 101% | [9] 112%

O=C1N=c2ccccc2=C1c1sc(=S)n(C2CC(=O)N(c3ccc(Cl)cc3)C2=O)c1O (stereo not given)
inactive: [1] 99.2% | [2] 92% | [3] 93.2% | [4] 102% | [5] 98.6% | [6] 97.1% | [7] 107% | [8] 102% | [9] 118%

CC[C@]12CN3CCc4c([nH]c5ccccc45)[C@@](C(=O)OC)(c4cc5c(cc4OC)N(C)[C@H]4[C@@](O)(C(=O)OC)[C@H](OC(C)=O)[C@]6(CC)C=CCN7CC[C@]54[C@@H]76)CC(C3)[C@H]1O2 (stereo not given in full)
active: [4] -27.3% | [5] 9.26% | [6] -5.19% | [9] -49.9%
inactive: [1] 21.1% | [2] 42.6% | [3] 50.9% | [7] 20.9% | [8] 19.6%

COc1c(O)c(O)cc2c3c(oc12)CC(c1ccc2c(c1)OCO2)CC3=O (stereo not given)
inactive: [1] 69.4% | [2] 80% | [3] 71.4% | [4] 25% | [5] 71.7% | [6] 54.2% | [7] 60.7% | [8] 52.1% | [9] 119%

COc1cc(CO)cc2cc3ccccc3nc12
inactive: [1] 97.3% | [2] 79.4% | [3] 95.7% | [4] 105% | [5] 103% | [6] 96.8% | [7] 104% | [8] 97.8% | [9] 107%

Cc1ccc(C(=O)Nc2ccc(CN3CCN(C)CC3)c(C(F)(F)F)c2)cc1C#Cc1cnc(N)cc1C#N
active: [1] -40.7% | [2] 9.78% | [3] -69.7% | [4] -80.7% | [5] -39.8% | [6] -72.7% | [7] -84.7% | [8] -73.8% | [9] -64.9%

CC/C(=C(/c1ccc(O)cc1)c1ccc(OCCN2CCCCCC2)cc1)c1ccc(Cl)cc1
inactive: [1] 80.4% | [2] 89.2% | [3] 98.8% | [4] 46% | [5] 69.5% | [6] 90.2% | [7] 70.6% | [8] 18.4%
active: [9] 4.48%

Cc1ccc(-c2nc3nc(-c4ccccc4)nc(N4CCN(S(=O)(=O)c5ccccc5)CC4)c3o2)cc1
inactive: [1] 88.3% | [2] 76.5% | [3] 72.3% | [4] 73.3% | [5] 95.1% | [6] 72.9% | [7] 91.5% | [8] 61% | [9] 125%

N#CC1C(=O)c2ccccc2C1c1ccccc1 (stereo not given)
inactive: [1] 97.4% and 102% | [10] 105% and 96.7% | [3] 98.8% and 107% | [4] 114% and 105% | [5] 75.2% and 84.7% | [6] 96.4% and 99% | [7] 102% | [8] 93.1% and 89.8% | [9] 115%

C#CCOCC1CN(C)C(=O)O1 (stereo not given)
inactive: [1] 111% | [2] 103% | [3] 131% | [4] 103% | [5] 97.8% | [6] 99.7% | [7] 93.7% | [8] 110% | [9] 123%

CCOC(=O)CCCn1c(-c2ccccc2)cc(-c2ccccc2)c(C#N)c1=O
inactive: [1] 83.5% | [2] 89.5% | [3] 93.7% | [4] 65.4% | [5] 48.3% | [6] 70.1% | [7] 84.3% | [8] 88.8% | [9] 98.4%
